Only some compounds are listed: those with a hit (about 6.8% of all), similar ones and a draw of the others.
Autofluor 339: intrinsic fluorescence of library compounds, ex339/em460 – biochemical, MLSMR library, data from DPM-DC assay, artefact control, profiling panel | compound autofluorescence, ex339/em460 nm, NADH buffer; active compounds read high; 1 = no-compound wells, NADH background | AID 709 | 65,000 tested, 5.5% active | fluorescence fold increase at 10 µM;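 active = at 10 µM, mean starting fluorescence two-fold or more over control wells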;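 note: signal is the first read of a kinetic run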
DPM-DC inhibit: S. pneumoniae DPM-DC inhibition | calls only at 10 µM | 65,000 tested, 0.49% active | AID 556 | purified DPM-DC, PK/LDH coupled NADH fluorescence;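 active = the 320 compounds with the highest percent inhibition in the single-dose primary screen, excluding strongly autofluorescent ones, cut at about 32% in these data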;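 note: kinetic rate of NADH fluorescence loss reporting ADP formed by the decarboxylase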
A340 absorber: absorbance at 340 nm | compound absorbance at 340 nm, fold over control | fold change at 10 µM | 65,000 tested, under 10 active;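 active = at 10 µM dose, initial 340 nm absorbance at least 2 fold that of control wells; inactive = change under 2 fold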;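 note: initial absorbance extrapolated from kinetic A340 decline of NADH oxidation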
PMK inhibit: S. pneumoniae PMK inhibition; inhibition, % at 10 µM; purified PMK, PK/LDH-coupled NADH absorbance 340 nm; AID 539; 65,000 tested, 0.49% active;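 active = top-ranked compounds by inhibition in the single 10 µM screen, taking a fixed number of the strongest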
NADH enzymes: inhibitors of enzymes used to reach an NAD/NADH endpoint. coupled PK/LDH NADH assays, four targets. IC50, µM (top dose mostly 10 µM). 65,000 tested, 0.02% active;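 active = single-dose screening hits from any of four coupled enzyme assays that gave an IC50 when retested across doses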;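 note: the DPM-DC format reads NADH fluorescence rather than 340 nm absorbance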
MK inhibit: S. pneumoniae mevalonate kinase inhibition | purified MK, PK/LDH-coupled NADH absorbance 340 nm | inhibition, % at 10 µM | 65,000 tested, 0.48% active | AID 555;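 active = ranked among the strongest by inhibition in the single 10 µM screen, a fixed top-ranked set picked for dose follow-up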
Numbers stand for hits; n = inactive; x = no result given; + = active, no number.

SMILES | Autofluor 339 | DPM-DC inhibit | A340 absorber | PMK inhibit | NADH enzymes | MK inhibit
CCOC(=O)c1ccc(NS(=O)(=O)N2CCCCCC2)cc1 | n | n | n | n | n | n
O=C(Cc1cn2ccsc2n1)Nc1nc2c(s1)CN(Cc1ccccc1)CC2 | n | n | n | n | n | n
CCOC(=O)c1[nH]c2ccc(C)cc2c1NC(=O)CN1CCCCC1 | n | n | n | n | n | n
COc1ccc(OC)c2c1CC(C)(C)NC2=O | 2.1 | x | n | n | n | n
CSc1nc(C)cc(NC(N)=O)n1 | n | n | n | n | n | n
O=C(NC1CCCCC1)N(CCN1CCCC1)Cc1cc2cc3c(cc2[nH]c1=O)OCCO3 | 3.6 | + | n | n | n | n
Cc1ccc(-c2[nH]n3c(=O)c4c(nc3c2C)CCCC4)cc1 | 2.4 | n | n | n | n | n
O=C(NC1CC2CCC1C2)C1COc2ccccc2O1 (centres undefined) | n | n | n | n | n | n
CC(C)Cn1cc(C(=O)NCCCN2CCCC2=O)c2c3ccccc3n(C)c2c1=O | 3.9 | n | n | n | n | n
CC(=O)N=c1c(C#N)cc2c(=O)n3cccc(C)c3nc2n1CC(C)C | 3.9 | x | n | n | n | n
Cc1cccc(C(=O)Nc2ccccc2C(=O)OCc2c(C)noc2C)c1 | n | n | n | n | n | 42
CCC(C)C(NC(=O)c1ccccc1NC(=O)c1ccco1)C(=O)NC1CCCCC1 (centres undefined) | n | n | n | n | n | n
Cc1ccc(C2CC(=O)NC3=C2C(=O)CCC3)cc1Br (centres undefined) | n | n | n | n | n | n
C=CCNS(=O)(=O)c1cccc2cc(C(=O)O)c(O)cc12 | 2.3 | n | n | n | n | n
COc1ccc(-c2nnc(NC(=O)c3cc(Cl)ccc3Cl)o2)cc1 | n | n | n | n | n | n
Cc1ccc2nc(NC3=NCN(Cc4ccc5c(c4)OCO5)CN3)nc(C)c2c1 | n | n | n | n | n | n
COc1ccc(OC)c2c(C)cc(N3CCN(C(=O)c4ccc(F)cc4)CC3)nc12 | 2.9 | n | n | n | n | n
Nc1nc(N2CCOCC2)nc2ccccc12 | 4 | x | n | n | n | n
Cc1cccc(N2CCN(C(=O)c3cc4c(C)nc5ccccc5c4o3)CC2)c1C | n | n | n | n | n | n
Cc1oc(C(=O)O)cc1COc1ccc2c3c(c(=O)oc2c1C)CCCC3 | 2.2 | x | n | n | n | n
O=C(OCn1nnc2ccccc2c1=O)C1CCCCC1 | n | n | n | n | n | n
COC(=O)C1=C(C)NC(C)=C(C(=O)OC)C1c1cc2cc(C)ccc2[nH]c1=O | 2.7 | n | n | n | n | n
O=C(Nc1ccc2c(c1)OC1(CCCC1)O2)C1CC1 | n | n | n | n | n | n
O=C(Cn1nc(Cl)nc1Cl)c1cc2ccccc2oc1=O | 2.2 | n | n | n | n | n
CCOC(=O)CCc1c(C)c2ccc(OCC(=O)N(CC)CC)c(C)c2oc1=O | 3.8 | x | n | n | n | n
SMILES | Autofluor 339 | DPM-DC inhibit | A340 absorber | PMK inhibit | NADH enzymes | MK inhibit
COc1ccccc1NC(=O)c1nc[nH]c1C(=O)Nc1ccccc1OC | 2.3 | n | n | n | n | n
O=C(CSc1nccc(=O)[nH]1)Nc1ccc(Br)c(Cl)c1 | n | n | n | n | n | n
CCOC(=O)c1ccccc1NCN1C(=O)CSC1=O | 2.2 | x | n | 29 | n | n
CC1CCN(c2nc3c(c(=O)[nH]c(=O)n3C)n2Cc2ccccc2Cl)CC1 | n | n | n | n | n | n
CCC(C)Sc1nc2c(c(=O)[nH]c(=O)n2C)n1Cc1ccccc1Cl (centres undefined) | n | n | n | n | n | n
COC(=O)c1ccc(C2CC(=O)Nc3cc(OC)c(OC)c(OC)c32)cc1 (centres undefined) | n | n | n | n | n | n
O=S(=O)(c1ccc2nc(-c3ccco3)c(-c3ccco3)nc2c1)N1CCOCC1 | 2.2 | n | n | n | n | n
CCCn1nnnc1SCC(=O)NCc1ccc2c(c1)OCO2 | n | n | n | n | n | n
CS(=O)(=O)NCCSCc1ccco1 | n | n | n | n | n | n
CC1(C)CC(=O)C2=C(C1)OC(N)=C(C#N)C2C1CC=CCC1 (centres undefined) | n | n | n | n | n | n
Cc1nc(NCc2ccco2)c2c3c(sc2n1)CCC3 | n | n | n | n | n | n
COc1ccc2cc3cc(C(=O)Nc4ccccc4N4CCN(C)CC4)oc3nc2c1 | n | n | n | n | n | n
CCCCc1cc2c(c(NC(=O)CC)n1)c(=O)oc1ccccc12 | 2.2 | n | n | n | n | n
Cn1c(=O)c2c(SCC(=O)NCC3CCCO3)nc(-c3cccs3)nc2n(C)c1=O (centres undefined) | 2.2 | x | n | n | n | n
CC(=O)N1CCc2cc(C(=O)CN3CCCCC3)ccc21 | n | n | n | n | n | n
CC(=O)OC1=C(C#N)Cn2ccc3cccc1c32 | 3.9 | x | n | n | n | n
Cc1cc(=O)oc2c(C)c(OCC(=O)N(C)C)ccc12 | 3.4 | x | n | n | n | n
COc1ccccc1-c1nnc(NC(=O)OCC(C)C)s1 | n | n | n | n | n | n
CN(C(=O)c1cc2nc(-c3ccco3)cc(C(F)(F)F)n2n1)C1CCCCC1 | 2.2 | x | n | n | n | n
Cc1cc2ccccc2c(=O)[nH]1 | n | n | n | n | n | n
COc1ccc(-c2nnc(SCC(=O)NC(C)c3ccccc3)o2)cc1 (centres undefined) | n | n | n | n | n | n
Cc1ccc(C)c(S(=O)(=O)C(C#N)c2nc3ccccc3nc2N2CCOCC2)c1 (centres undefined) | n | n | n | n | n | n
COc1ccc(NC(=O)N(CCCN(C)C)Cc2cc3cc(OC)ccc3[nH]c2=O)cc1 | n | n | n | n | n | n
CN(C)CCCNc1oc(-c2ccccc2)nc1C#N | 2.1 | x | n | n | n | n
CCOC(=O)c1[nH]c2ccc(OC)cc2c1NC(=O)c1nonc1C | n | n | n | n | n | n
SMILES | Autofluor 339 | DPM-DC inhibit | A340 absorber | PMK inhibit | NADH enzymes | MK inhibit
O=c1c2ccccc2sn1-c1ccc(S(=O)(=O)N2CCCCC2)cc1 | n | + | n | n | n | n
Cc1cc(NC(=O)c2cc(C)on2)no1 | n | n | n | n | n | n
CCOc1ccc2oc(-c3ccccc3)c(C(=O)O)c2c1 | 3.9 | x | n | n | n | n
CC(C)OC(=O)C1C(=O)CC(C)(O)C(C(=O)OC(C)C)C1c1cccnc1 (centres undefined) | n | n | n | 27 | n | n
COc1ccc(-c2cc(C(F)(F)F)nc(SCC(=O)N3CCOCC3)n2)cc1OC | 2.4 | n | n | n | n | n
Cc1ccc2cc(COC(=O)c3ccncc3)c(=O)[nH]c2c1 | n | n | n | n | n | n
CCCCn1cnc2c(c1=O)c1nc3ccccc3nc1n2Cc1ccc2c(c1)OCO2 | 2.3 | x | n | n | n | n

Screening results (PubChem BioAssay)
